Measured values reported in the supplement of paper PMC9433436.
± gives the standard deviation of the averaged measurements. Whole data set: some 4,100 sequences, median “relative kcat/Km (krel) vs genomic leader AAAGAU” near 1.7, cut for the highest 2% near 6.5. The entries come from a sample that favours the highest values as a whole.

Molecular target: T1, E. coli RNase P holoenzyme (M1 P RNA + rnpA protein) (UniProt P0A7Y8)
T1 sequence: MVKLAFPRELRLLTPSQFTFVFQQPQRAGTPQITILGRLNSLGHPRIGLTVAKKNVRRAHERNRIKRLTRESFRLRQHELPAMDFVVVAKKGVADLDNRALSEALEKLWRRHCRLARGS
Assay: relative kcat/Km (krel) vs genomic leader AAAGAU (relative (reference leader = 1)); higher = faster RNase P cleavage
Method: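 HTS-Kin: a pool of ptRNA-Met (21C construct) with all 4096 combinations of 5' leader nucleotides N(-6) to N(-1) was processed in vitro by E. coli RNase P (P RNA + rnpA/C5 protein) under multiple-turnover conditions at 37 C, pH 8, 17.5 mM MgCl2. Residual substrate was Illumina-sequenced at several fractions reacted, and relative kcat/Km (krel) was computed by internal competition kinetics, calibrated to the genomic leader (AAAGAU = 1). The listed hexamer is the varied N(-6)..N(-1) leader (DNA letters), and it sits between a fixed 5' stem-loop flank (GCAUGCACGAAAGUGCGUGCUAUGAA) and the mature tRNA-Met starting GGCUACGUAGCUCAGUUGG. Two technical replicates are averaged.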

[1] = fraction of substrate reacted: ~9-10% (9.79% repeat 1, 9.1% repeat 2)
[2] = fraction of substrate reacted: ~13-16% (15.68% repeat 1, 13.17% repeat 2)
[3] = fraction of substrate reacted: ~26-29% (28.66% repeat 1, 26.4% repeat 2)

Row | Sequence | relative kcat/Km [1] | relative kcat/Km [2] | relative kcat/Km [3]
1 | ACACCT | 2.6 ± 1.3 | 1.66 ± 0.33 | 2.53 ± 1.6
2 | GTCACT | 3.36 ± 0.97 | 3.29 ± 0.15 | 6.31 ± 2.5
3 | GAATAT | 2.99 ± 0.33 | 4.3 ± 0.79 | 6.29 ± 3.4
4 | CTCTGT | 0.825 ± 0.31 | 1.81 ± 1.4 | 2.05 ± 1.6
5 | CAGTGA | 1.48 ± 0.7 | 2.14 ± 0.58 | 3.05 ± 0.86
6 | CTTTAT | 4.88 ± 2 | 5.78 ± 0.63 | 8.16 ± 3.3
7 | ATCATT | 3.39 ± 1.4 | 4.551 ± 0.032 | 6.49 ± 2.6
8 | AGTATT | 2.4 ± 0.68 | 3.14 ± 0.3 | 4.91 ± 2.2
9 | GCCCAG | 0.499 ± 0.44 | 0.933 ± 0.79 | 3 ± 0.76
10 | TGTCAT | 3.5 ± 1.3 | 4.28 ± 1.1 | 6.84 ± 3.2
11 | GGCACT | 1.99 ± 1.6 | 1.75 ± 0.28 | 2.89 ± 1.2
12 | CTCTTC | 3.63 ± 0.69 | 4.38 ± 0.62 | 6.47 ± 2.3
13 | TCCGAA | 5.05 ± 1.9 | 6.23 ± 1.9 | 9.05 ± 3.9
14 | ACATCG | 1.31 ± 1.1 | – | 1.61 ± 0.095
15 | TTGCAA | 1.54 ± 0.37 | 2.13 ± 0.72 | 2.92 ± 0.97
16 | TTCCGA | 4.31 ± 1.2 | 6.28 ± 2 | 9.5 ± 4.6
17 | GCTAGA | 1.329 ± 0.007 | 1.71 ± 0.21 | 2.45 ± 0.62
18 | TTGCCT | 1.95 ± 0.52 | 1.33 ± 0.068 | 2.09 ± 0.58
19 | GGCCGA | 1.949 ± 0.015 | 2.42 ± 0.35 | 3.95 ± 1.3
20 | TACTTC | 4.11 ± 1.8 | 4.99 ± 1.3 | 6.85 ± 2.9
21 | GACCAA | 1.8 ± 0.3 | 3.47 ± 1.1 | 4.86 ± 1.5
22 | AGTAAG | – | 1.26 ± 0.66 | 3.3 ± 0.62
23 | TTAGAA | 2.72 ± 1.5 | 2.61 ± 0.03 | 3.57 ± 1.4
24 | TAATAT | 3.78 ± 1.4 | 5.05 ± 0.28 | 7.45 ± 3.4
25 | ATCTGA | 3.86 ± 1.9 | 3.98 ± 0.23 | 6.19 ± 2.2

Row | Sequence | relative kcat/Km [1] | relative kcat/Km [2] | relative kcat/Km [3]
26 | TTCATA | 4.76 ± 2.5 | 6.15 ± 0.55 | 8.54 ± 3.2
27 | TCGCAA | 2.14 ± 1.8 | 2.55 ± 0.15 | 3.22 ± 0.85
28 | AACTTC | 3.37 ± 1.2 | 3.49 ± 0.17 | 4.33 ± 1.5
29 | AGAACC | 1.66 ± 1.1 | 1.82 ± 0.43 | 1.82 ± 0.17
30 | CTGCCT | 2.67 ± 0.64 | 1.47 ± 0.29 | 1.91 ± 0.022
31 | GGGATA | – | 0.415 ± 0.34 | –
32 | AGCCGC | 3.07 ± 1.3 | 2.5 ± 0.098 | 4.02 ± 1.1
33 | ACTGGA | 0.346 ± 0.015 | – | –
34 | GGCAAT | 1.76 ± 0.086 | 1.558 ± 0.015 | 3.04 ± 1.2
35 | TGCATT | 0.949 ± 0.79 | 1.93 ± 1.2 | 2.68 ± 1.7
36 | TACCGG | – | – | 1.29 ± 0.22
37 | CGACCC | – | 0.175 ± 0.13 | 1.47 ± 0.038
38 | GATCAC | 2.93 ± 0.77 | 4.27 ± 1.3 | 5.26 ± 2.1
39 | TGCCAC | 2.55 ± 1.6 | 3.121 ± 0.026 | 4.36 ± 1.6
40 | AGCAGC | 2.23 ± 0.55 | 2.28 ± 0.13 | 3.24 ± 0.54
41 | GTGTCT | 0.45 ± 0.21 | 1.24 ± 0.15 | 1.44 ± 0.22
42 | GTTGTT | 0.832 ± 0.53 | 0.86 ± 0.24 | 1.07 ± 0.92
43 | TATCAC | 4.08 ± 2.5 | 4.88 ± 0.12 | 7.11 ± 2.8
44 | GGCTAT | 2.25 ± 0.98 | 1.99 ± 0.48 | 2.88 ± 0.85
45 | TAATGG | 0.461 ± 0.18 | – | –
46 | ATCCAT | 3.89 ± 0.97 | 4.72 ± 1.4 | 7.14 ± 3.2
47 | CGGACC | 0.889 ± 0.39 | 0.714 ± 0.41 | 0.577 ± 0.38
48 | TGCAAA | 0.962 ± 0.78 | 1.86 ± 0.54 | 2.7 ± 1.3
49 | AATTTT | 2.36 ± 0.95 | 2.45 ± 0.43 | 3.35 ± 1
50 | GGCATC | 1.73 ± 0.36 | 2.09 ± 0.48 | 2.42 ± 0.71

Row | Sequence | relative kcat/Km [1] | relative kcat/Km [2] | relative kcat/Km [3]
51 | GGAGCC | 1.22 ± 0.046 | 0.902 ± 0.094 | 1.3 ± 0.38
52 | CATCGT | – | – | 1.54 ± 1.2
53 | GGGCAA | – | 1 ± 0.65 | 1.5 ± 0.79
54 | TCCAAA | 3.88 ± 1.2 | 5.16 ± 0.76 | 7.85 ± 2.9
55 | TCCGCA | 4.56 ± 2.3 | 5.02 ± 0.26 | 6.95 ± 2.4
56 | ACCTGC | 3.58 ± 3.5 | 3.61 ± 2.3 | 5.37 ± 2.5
57 | AGTTCG | – | 0.601 ± 0.24 | 1.95 ± 0.2
58 | TTTCTC | 2.12 ± 0.99 | 2.29 ± 0.41 | 2.91 ± 0.93
59 | TTTCAG | 2.51 ± 2.3 | 1.83 ± 0.22 | 3.23 ± 0.79
60 | TATTGA | 3.87 ± 0.33 | 4.42 ± 1.1 | 6.93 ± 3.1
61 | TCCGAT | 2.34 ± 0.53 | 2.91 ± 1.4 | 4.01 ± 1.3
62 | GTCTGA | 3.86 ± 1.8 | 4.82 ± 1.2 | 6.97 ± 2.6
63 | TTTAAA | 3.37 ± 1.6 | 3.88 ± 0.2 | 5.35 ± 2.1
64 | ACCCAA | 2.3 ± 0.84 | 2.69 ± 0.25 | 4.83 ± 1.9
65 | TTTTCC | 2.77 ± 1.4 | 2.75 ± 0.3 | 3.22 ± 0.98
66 | CCCGCC | 2.78 ± 0.39 | 4.24 ± 2 | 4.94 ± 1.9
67 | CTATAG | 2.47 ± 1.2 | 1.823 ± 0.012 | 3.4 ± 0.44
68 | TACAGG | – | – | 1.7 ± 0.63
69 | TTCGAC | 5.66 ± 1.9 | 7.11 ± 1.7 | 10.2 ± 4.3
70 | GTATCT | 2.3 ± 0.54 | 3.23 ± 0.87 | 4.66 ± 1.9
71 | TAGCTT | 1.84 ± 0.3 | 2.04 ± 0.21 | 2.8 ± 1.2
72 | GATTGA | 2.31 ± 0.22 | 3.98 ± 1.1 | 4.96 ± 2.3
73 | CACCAT | 4.34 ± 1.2 | 4.72 ± 0.96 | 7.01 ± 2.9
74 | TGATAC | 2.83 ± 0.46 | 3.97 ± 0.42 | 5.76 ± 2.1
75 | AATACC | 1.49 ± 0.43 | 1.431 ± 0.0097 | 1.56 ± 0.25

Row | Sequence | relative kcat/Km [1] | relative kcat/Km [2] | relative kcat/Km [3]
76 | CGCCAT | 3 ± 0.35 | 4.6 ± 1.3 | 6.07 ± 2.5
77 | TTCACA | 4.51 ± 1.9 | 5.55 ± 0.86 | 7.72 ± 3.1
78 | TGCTAC | 2.42 ± 1.5 | 2.16 ± 0.89 | 4.62 ± 2.6
79 | AGTTTA | 2.86 ± 0.36 | 3.18 ± 0.34 | 4.93 ± 2.3
80 | AACGCC | 1.93 ± 0.48 | 3.24 ± 1.4 | 4.53 ± 1.3
81 | AACTGA | 2.11 ± 1.8 | 1.88 ± 0.34 | 3.9 ± 0.84
82 | GACGGA | – | 1.21 ± 1.1 | 0.922 ± 0.64
83 | ATCAAT | 3.19 ± 0.91 | 4.2 ± 0.86 | 6.65 ± 3.1
84 | ATGTTG | – | – | 0.642 ± 0.16
85 | TTCTCC | 5.23 ± 2.1 | 6.12 ± 0.67 | 8.25 ± 3
86 | GAGCAA | 1.98 ± 0.29 | 2.27 ± 0.026 | 2.57 ± 0.78
87 | ATGTCT | 1.82 ± 0.38 | 2.3 ± 0.33 | 2.43 ± 1
88 | ATGAGA | 0.619 ± 0.34 | 0.964 ± 0.71 | 2.28 ± 0.37
89 | GCTCGC | 1.28 ± 1.3 | 1.58 ± 0.13 | 1.96 ± 0.049
90 | TTCCTG | – | – | 1.68 ± 1.1
91 | TTCGGA | – | – | 1.79 ± 1
92 | GGCACA | 1.43 ± 0.55 | 1.26 ± 0.95 | 2.08 ± 0.64
93 | ATCGGC | – | – | 1.97 ± 1.5
94 | TGTCAA | 3.03 ± 1.6 | 3.56 ± 0.18 | 5.75 ± 2.1
95 | ACGGGT | – | – | 1.35 ± 0.62
96 | ACCAAT | 2.48 ± 0.88 | 2.51 ± 0.89 | 3.51 ± 0.8
97 | ATCACA | 2.67 ± 1 | 3.8 ± 0.55 | 5.18 ± 1.5
98 | TCCCAC | 4.44 ± 1.1 | 5.53 ± 1.1 | 7.79 ± 3
99 | AACAGA | 3.71 ± 2.3 | 4.083 ± 0.036 | 5.65 ± 2.1
100 | CACAAC | 3.95 ± 1.3 | 4.05 ± 0.63 | 6.36 ± 2.1
